PubChem BioAssay (NCI)
Compounds without any hit were thinned out: in the full panel of roughly 79,000, 15% have a hit. A number with no mark means an inactive call. The source made the active and inactive calls. Cut-off read from the data, not from the text of the source: active = growth inhibition above about 70%; inactive = the rest.

Key:
[1] = NCI Yeast Anticancer Drug Screen. Data for the rad52 strain (AID 147);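 note: 0% = growth of vehicle-treated control cultures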; settings: S. cerevisiae rad52 mutant growth inhibition, stronger effect = higher value
How it was run: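 Inhibition of yeast growth, referenced to vehicle controls, was the measured output for a strain with defective DNA damage repair.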

[2] = NCI Yeast Anticancer Drug Screen. Data for the wt1 strain (AID 149);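 note: 0% = growth of vehicle-treated wt1 cultures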; settings: S. cerevisiae wt1 strain (SPY 50644) growth inhibition, stronger effect = higher value
How it was run: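 wt1 strain grown with compound or vehicle; inhibition taken from the growth difference.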

[3] = NCI Yeast Anticancer Drug Screen. Data for the rad50EPP+ strain (AID 151);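 note: 0% = growth of vehicle-treated control cultures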; settings: S. cerevisiae rad50 mutant strain, stronger effect = higher value
How it was run: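 Genetically defined yeast (rad50EPP+, DNA damage repair alteration) is grown with compound, and inhibition of growth is expressed relative to vehicle-treated controls.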

[4] = NCI Yeast Anticancer Drug Screen. Data for the rad50 strain (AID 155);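 note: 0% = growth of vehicle-only cultures of the same strain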; settings: S. cerevisiae rad50 strain growth inhibition, stronger effect = higher value
How it was run: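 DNA repair mutant yeast, compound exposure, growth read-out; inhibition is taken relative to vehicle.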

[5] = NCI Yeast Anticancer Drug Screen. Data for the mec2-1 strain (AID 157); settings: S. cerevisiae mec2-1 strain, stronger effect = higher value
How it was run: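 Each compound was tested on mec2-1 yeast, a strain altered in DNA damage repair or cell cycle control. Growth inhibition is reported relative to vehicle.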

[6] = NCI Yeast Anticancer Drug Screen. Data for the rad14 strain (AID 159);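 note: 0% = growth of vehicle-treated control cultures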; settings: S. cerevisiae rad14 strain growth inhibition, stronger effect = higher value
How it was run: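 DNA repair-defective yeast, compound-exposed; % growth inhibition derived by comparison with vehicle-treated controls.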

[7] = NCI Yeast Anticancer Drug Screen. Data for the sgs1 mgt1 strain (AID 161);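 note: 0% = growth of cultures given vehicle only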; settings: S. cerevisiae sgs1 mgt1 strain, stronger effect = higher value
How it was run: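 Read-out: growth inhibition vs vehicle controls. Cells: mutant yeast strain deficient in DNA damage repair.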

[8] = NCI Yeast Anticancer Drug Screen. Data for the CLN2oe strain (AID 163);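 note: 0% = growth of vehicle-only control cultures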; settings: S. cerevisiae CLN2oe strain, stronger effect = higher value
How it was run: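 First, the altered yeast strain was treated with each compound; second, its growth was measured; finally, inhibition was derived by comparison with vehicle controls.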

[9] = NCI Yeast Anticancer Drug Screen. Data for the cln2 rad14 strain (AID 165);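 note: 0% = growth equal to vehicle treated cultures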; settings: S. cerevisiae cln2 rad14 strain, stronger effect = higher value
How it was run: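 Test compounds were added to cln2 rad14 yeast cultures; inhibition of growth was then determined by comparison with vehicle treatment.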

[10] = NCI Yeast Anticancer Drug Screen. Data for the bub3 strain (AID 167); settings: S. cerevisiae bub3 mutant strain, stronger effect = higher value
How it was run: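 In this screen, a yeast mutant lacking normal mitotic checkpoint function is challenged with compound. Relative growth versus vehicle gives the inhibition value.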

[11] = NCI Yeast Anticancer Drug Screen. Data for the mlh1 strain (AID 171);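 note: 0% = growth of vehicle-treated control cultures of the same strain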; settings: S. cerevisiae mlh1 strain growth inhibition, stronger effect = higher value
How it was run: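 Inhibition values reflect reduced yeast growth in the presence of compound, referenced to vehicle controls, using a strain chosen for its alteration in DNA repair or cell cycle control.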

[12] = NCI Yeast Anticancer Drug Screen. Data for the sgs1 strain (AID 173);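 note: 0% = growth of vehicle-only control cultures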; settings: S. cerevisiae sgs1 mutant, stronger effect = higher value
How it was run: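 Vehicle-treated cultures served as reference for growth inhibition of a yeast strain altered in DNA damage repair or cell cycle control after compound exposure.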

[13] = NCI Yeast Anticancer Drug Screen. Data for the mlh1 rad18 strain (AID 175); settings: S. cerevisiae mlh1 rad18 strain growth inhibition, stronger effect = higher value
How it was run: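 Inhibition values reflect reduced growth of mutant yeast versus vehicle-treated controls following compound exposure; the mutations affect DNA damage repair.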

[14] = NCI Yeast Anticancer Drug Screen. Data for the rad18 strain (AID 177); settings: S. cerevisiae rad18 mutant growth inhibition, stronger effect = higher value
How it was run: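 Steps: expose repair-mutant yeast to compound; measure growth; express as inhibition relative to vehicle control.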

[15] = NCI Yeast Anticancer Drug Screen. Data for the wt2 strain (AID 169);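 note: 0% = growth of vehicle-treated yeast cultures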; settings: S. cerevisiae wt2 strain growth inhibition, stronger effect = higher value
How it was run: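 The panel's yeast strains carry defined changes in DNA repair or cell cycle genes. Each strain is grown with compound, and growth loss is scored relative to vehicle.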

[16] = at 5.0 µM (retest, dose inferred, filed as 0.5)
[17] = at 50.0 µM (retest, dose inferred, filed as 5.0)

Structure (SMILES): Cc1nc2c(ncn2CCO)c(=O)[nH]1
- growth inhibition ([1]; at 1.2 µM): -3%
- growth inhibition ([1]; at 3.7 µM): -8%
- growth inhibition ([1]; at 11.0 µM): -7%
- growth inhibition ([1]; at 33.0 µM): -12%
- growth inhibition ([1]; at 100.0 µM): -14%
- growth inhibition ([2]; at 1.2 µM): -36%
- growth inhibition ([2]; at 3.7 µM): -22%
- growth inhibition ([2]; at 11.0 µM): -38%
- growth inhibition ([2]; at 33.0 µM): -42%
- growth inhibition ([2]; at 100.0 µM): -41%
- growth inhibition ([3]; at 1.2 µM): -11%
- growth inhibition ([3]; at 3.7 µM): 10%
- growth inhibition ([3]; at 11.0 µM): 5%
- growth inhibition ([3]; at 33.0 µM): 3%
- growth inhibition ([3]; at 100.0 µM): 1%
- growth inhibition ([4]; at 1.2 µM): -29%
- growth inhibition ([4]; at 3.7 µM): -34%
- growth inhibition [4, 16]: 29%
- growth inhibition ([4]; at 11.0 µM): -32%
- growth inhibition ([4]; at 33.0 µM): -33%
- growth inhibition [4, 17]: 39%
- growth inhibition ([4]; at 50.0 µM): 7.95%
- growth inhibition ([4]; at 100.0 µM): -24%
- growth inhibition ([5]; at 1.2 µM): 15%
- growth inhibition ([5]; at 3.7 µM): -2%
- growth inhibition [5, 16]: 13%
- growth inhibition ([5]; at 11.0 µM): -3%
- growth inhibition ([5]; at 33.0 µM): -3%
- growth inhibition [5, 17]: 47%
- growth inhibition ([5]; at 50.0 µM): -20.6%
- growth inhibition ([5]; at 100.0 µM): -13%
- growth inhibition ([6]; at 1.2 µM): -3%
- growth inhibition ([6]; at 3.7 µM): 6%
- growth inhibition ([6]; at 11.0 µM): 11%
- growth inhibition ([6]; at 33.0 µM): -5%
- growth inhibition ([6]; at 100.0 µM): -2%
- growth inhibition [7, 16]: 29%
- growth inhibition ([7]; at 50.0 µM): 2.1%
- growth inhibition ([8]; at 1.2 µM): 0%
- growth inhibition ([8]; at 3.7 µM): -7%
- growth inhibition ([8]; at 11.0 µM): -2%
- growth inhibition ([8]; at 33.0 µM): -6%
- growth inhibition ([8]; at 100.0 µM): -4%
- growth inhibition [9, 16]: 8%
- growth inhibition [9, 17]: 34%
- growth inhibition ([9]; at 50.0 µM): 8.25%
- growth inhibition ([10]; at 1.2 µM): -10%
- growth inhibition ([10]; at 3.7 µM): -7%
- growth inhibition [10, 16]: 21%
- growth inhibition ([10]; at 11.0 µM): -17%
- growth inhibition ([10]; at 33.0 µM): -13%
- growth inhibition [10, 17]: 76% (active)
- growth inhibition ([10]; at 50.0 µM): 0.5%
- growth inhibition ([10]; at 100.0 µM): -28%
- growth inhibition ([11]; at 1.2 µM): -16%
- growth inhibition ([11]; at 3.7 µM): -11%
- growth inhibition ([11]; at 11.0 µM): -14%
- growth inhibition ([11]; at 33.0 µM): -18%
- growth inhibition ([11]; at 100.0 µM): -5%
- growth inhibition ([12]; at 1.2 µM): 2%
- growth inhibition ([12]; at 3.7 µM): 8%
- growth inhibition ([12]; at 11.0 µM): 9%
- growth inhibition ([12]; at 33.0 µM): 5%
- growth inhibition ([12]; at 100.0 µM): -2%
- growth inhibition [13, 16]: 45%
- growth inhibition [13, 17]: 91% (active)
- growth inhibition ([13]; at 50.0 µM): -40.7%
- growth inhibition ([14]; at 1.2 µM): -38%
- growth inhibition ([14]; at 3.7 µM): -32%
- growth inhibition ([14]; at 11.0 µM): -9%
- growth inhibition ([14]; at 33.0 µM): -35%
- growth inhibition ([14]; at 100.0 µM): -36%

Structure (SMILES): Cc1ccc2occ/c(=N\Nc3ccccc3)c2c1
- growth inhibition ([1]; at 1.2 µM): -3%
- growth inhibition ([1]; at 3.7 µM): -4%
- growth inhibition ([1]; at 11.0 µM): 8%
- growth inhibition ([1]; at 33.0 µM): 33%
- growth inhibition ([1]; at 100.0 µM): 39%
- growth inhibition ([2]; at 1.2 µM): 2%
- growth inhibition ([2]; at 3.7 µM): -5%
- growth inhibition ([2]; at 11.0 µM): 4%
- growth inhibition ([2]; at 33.0 µM): 11%
- growth inhibition ([2]; at 100.0 µM): 16%
- growth inhibition ([3]; at 1.2 µM): 1%
- growth inhibition ([3]; at 3.7 µM): -3%
- growth inhibition ([3]; at 11.0 µM): 4%
- growth inhibition ([3]; at 33.0 µM): 58%
- growth inhibition ([3]; at 100.0 µM): 55%
- growth inhibition ([4]; at 1.2 µM): 5%
- growth inhibition ([4]; at 3.7 µM): -7%
- growth inhibition [4, 16]: -16%
- growth inhibition ([4]; at 11.0 µM): 6%
- growth inhibition ([4]; at 33.0 µM): 57%
- growth inhibition [4, 17]: 31%
- growth inhibition ([4]; at 50.0 µM): 73.8% (active)
- growth inhibition ([4]; at 100.0 µM): 58%
- growth inhibition ([5]; at 1.2 µM): -4%
- growth inhibition ([5]; at 3.7 µM): -4%
- growth inhibition [5, 16]: -11%
- growth inhibition ([5]; at 11.0 µM): -2%
- growth inhibition ([5]; at 33.0 µM): 17%
- growth inhibition [5, 17]: 23%
- growth inhibition ([5]; at 50.0 µM): 52.7%
- growth inhibition ([5]; at 100.0 µM): 24%
- growth inhibition [7, 16]: -1%
- growth inhibition [7, 17]: 70% (active)
- growth inhibition ([7]; at 50.0 µM): 82.5% (active)
- growth inhibition ([8]; at 1.2 µM): -9%
- growth inhibition ([8]; at 3.7 µM): -7%
- growth inhibition ([8]; at 11.0 µM): 5%
- growth inhibition ([8]; at 33.0 µM): -1%
- growth inhibition ([8]; at 100.0 µM): 12%
- growth inhibition [9, 16]: -21%
- growth inhibition [9, 17]: -23%
- growth inhibition ([9]; at 50.0 µM): -23.1%
- growth inhibition ([10]; at 1.2 µM): -4%
- growth inhibition ([10]; at 3.7 µM): -4%
- growth inhibition [10, 16]: -4%
- growth inhibition ([10]; at 11.0 µM): -4%
- growth inhibition ([10]; at 33.0 µM): 64%
- growth inhibition [10, 17]: 70% (active)
- growth inhibition ([10]; at 50.0 µM): 87.8% (active)
- growth inhibition ([10]; at 100.0 µM): 70% (active)
- growth inhibition ([15]; at 1.2 µM): -2%
- growth inhibition ([15]; at 3.7 µM): -4%
- growth inhibition ([15]; at 11.0 µM): 7%
- growth inhibition ([15]; at 33.0 µM): 55%
- growth inhibition ([15]; at 100.0 µM): 57%
- growth inhibition ([11]; at 1.2 µM): -1%
- growth inhibition ([11]; at 3.7 µM): -5%
- growth inhibition ([11]; at 11.0 µM): -1%
- growth inhibition ([11]; at 33.0 µM): 59%
- growth inhibition ([11]; at 100.0 µM): 63%
